# BoNT F protease – BoNT F light chain protease inhibition. AID 588497. Multiplex microsphere protease cleavage assay, flow cytometry. inhibition, % at 10 µM. 360,000 compounds, 0.22% hits; in the data active = inhibition above about 35%, passing the limit was not always enough; inconclusive = no clear call, values can overlap the other calls; note: plate controls were buffer without enzyme for full effect and enzyme alone for no effect
# BoNT A protease – inhibitors of Botulinum neurotoxin A light chain protease. multiplex microsphere protease substrate cleavage, flow cytometry. inhibition, % at 10 µM. 360,000 compounds, 0.17% hits; note: plate controls were buffer without enzyme for full effect and enzyme alone for no effect
# Autofluor counter – compound fluorescence in toxin protease inhibitor counterscreen; 360,000 compounds, 3.1% hits; fluorescence intensity (no concentration beside the values); AID 624483; compound autofluorescence counterscreen, microsphere flow cytometry; hits give high values; in the data active = fluorescence intensity above about 16000; inconclusive = no clear call, values can overlap the other calls
# Anthrax LF prot – inhibitors of Bacillus anthracis lethal factor protease; multiplex microsphere protease cleavage assay, LF; 360,000 compounds, 0.12% hits; inhibition, % at 10 µM; P15917; note: plate controls were buffer without enzyme for full effect and enzyme alone for no effect
# * = called active by the depositor; ? = inconclusive. Shown are actives, neighbours in structure and some others; about 3.5% of the full set was active somewhere. Cut-off read from the data, not from the text of the source, unless noted: active = inhibition above about 30%; inconclusive = no clear call, values can overlap the other calls; inactive = below that.
SMILES,BoNT F protease,BoNT A protease,Autofluor counter,Anthrax LF prot
COc1cccc(-c2nc(CS(=O)(=O)CC(=O)NCCCc3ccccc3)c(C)o2)c1,2,0,6143,-2
C=C(C)CSc1nc2nc(C)c(Br)cc2[nH]1,-1,0,22023*,1
O=C(Nc1ccc(Cl)cc1Cl)c1n[nH]c(Cn2cncn2)n1,-3,?,20568*,3
COc1cc(/C=C/C(=O)N2CCCc3ccccc32)cc(OC)c1OC,-1,0,2539,0
CN(C)S(=O)(=O)c1cccc(NC(=S)N(CCC#N)Cc2cccnc2)c1,-2,0,4486,-4
Cc1ccc(NC(=O)CN2CCCCCC2)c(Br)c1,-4,-3,24257*,-2
COCCCNC(=O)c1c(N)n(-c2ccc3c(c2)OCO3)c2nc3ccccc3nc12,-5,11,4028,8
CCc1nc(SCC(=O)Nc2ccc3c(c2)OCCO3)c2oc3ccccc3c2n1,5,0,2148,-1
COC(=O)/C(=C/c1c[nH]c2ccccc12)NC(C)=O,0,0,2138,0
C=CCSc1nc2sc3c(c2c(=O)n1-c1ccc(C)cc1)CCN(C)C3,-5,36*,4217,1
CCN(CC)C(=O)CSc1nc2ccccc2c(=O)n1OC(C)C,-3,-2,17014*,-6
CCN(CC)Cc1c(C(=O)N/N=C/c2ccncc2)nnn1-c1nonc1N,-19,1,3423,4
COc1ccc(C(=O)NC(=S)N(Cc2ccccc2)Cc2ccccc2)cc1,-2,0,16570*,-6
Cc1ccc(S(=O)(=O)N2CCOC2CNC(=O)C(=O)NCCCN2CCOCC2)cc1 (stereo not drawn),18,3,4435,-3
Cc1ccc(NC(=S)N2CCN(C(=O)C3CCCO3)CC2)c(C)c1 (stereo not drawn),1,?,22658*,0
NNC(=O)c1cc(C23CC4CC(CC(C4)C2)C3)[nH]n1,-29,-4,4172,-6
CCOC(=O)c1c(NC(=O)COC(=O)c2cnccn2)sc(C)c1C,-2,0,2907,-1
NC(=O)C(c1ccc(Cl)cc1Cl)c1ncc(C(F)(F)F)cc1Cl (stereo not drawn),0,?,19681*,0
CCCC(=O)N1CCCC(c2cc(C(=O)Nc3ccccc3)no2)C1 (stereo not drawn),-3,0,3691,-2
CC(=O)N(CCN(C(C)=O)c1ccccc1)c1ccccc1,10,-1,3766,-2
O=C(Nc1c(C(=O)N2CCOCC2)cnn1-c1ccccc1)c1ccco1,-2,?,23770*,-4
CC(C)CC(=O)Nc1c2c(nn1-c1cccc(Cl)c1)CS(=O)C2 (stereo not drawn),9,1,3592,-13
O=C(O)c1ccc(-n2nnnc2SCc2ccccc2)cc1,-1,0,9113,4
CCOC(=O)c1c(-c2ccc(C)o2)csc1NC(=S)NC(=O)N(C)C,8,6,18614*,-1
COCCn1c(C(C)C)nc2sc3ccccc3c(=O)c2c1=O,6,?,19469*,-8
SMILES,BoNT F protease,BoNT A protease,Autofluor counter,Anthrax LF prot
CCN(CC)CCN1C(=O)c2oc3ccc(F)cc3c(=O)c2C1c1ccncc1 (stereo not drawn),-10,-1,5086,-13
CCCOc1cc(C)c(S(=O)(=O)NCCOC)cc1C,-7,-7,21763*,-1
CCOC(=O)c1c(-c2ccccc2)nc2ccccn12,-1,?,22802*,1
CC1(C)CC(N2CCCCC2)=CC(=[N+]2CCCCC2)C1,0,-2,27656*,6
CS(=O)(=O)N1N=C(c2ccc(Br)cc2)CC1c1ccc2c(c1)OCO2 (stereo not drawn),3,4,25156*,1
CCOc1ccc(C(=O)N2CCn3c2nc2ccccc23)cc1,-4,-1,5440,3
NC(=Nc1ccc(Cl)cc1)c1ccccc1,-1,-1,4174,-2
CC(C)(C)c1cc(C(=O)NCc2ccco2)ccn1,-5,-2,24501*,-1
O=C(NCc1ccncc1)c1ccc(S(=O)(=O)Nc2ccccc2)cc1,-6,2,?,3
C#CCN(C[C@H]1[C@H](OC(=O)NCc2ccccc2F)[C@H](OC(=O)NCc2ccccc2F)C[C@@H](C(=O)OC)[C@H]1C(=O)OC)S(=O)(=O)c1ccc(C)cc1,-1,-1,3171,-3
Clc1ccc(-c2cnc3n2CCC3)cc1,1,?,21764*,-3
NC(=O)c1ccc2c(=O)n3c(-c4cccs4)csc3nc2c1,-11,-1,4225,-7
CCOc1cc(C(=O)N2CCN(C/C=C/c3ccccc3)CC2)cc(OCC)c1OCC,0,1,9416,3
C=CCN(CC(=O)NCc1ccccc1)C(=O)c1csnn1,-1,-2,24034*,0
c1ccc(-n2ncc3c(N4CCCCC4)ncnc32)cc1,7,8,5347,15
CCOC(=O)C1=C(c2ccccc2)N=c2s/c(=C\c3ccc(O)cc3)c(=O)n2C1c1cccs1 (stereo not drawn),5,15,10458,21
CC1CCCC(NC(=O)COC(=O)Cc2ccccc2)C1C (stereo not drawn),8,7,17041*,-20
CCNc1oc(-c2ccccc2F)nc1S(=O)(=O)c1ccccc1,6,4,4097,0
Cc1cc(NC(=O)C(C)SCC(=O)OCc2c(Cl)cccc2Cl)no1 (stereo not drawn),1,3,5882,2
CCc1nc(N2CCCCC2C)c2oc3ccccc3c2n1 (stereo not drawn),-1,1,19411*,1
CCN(CC)CCCOc1nc(C)nc2c1oc1ccccc12,-1,0,23099*,2
O=C(Cc1cccs1)Nc1ccc(S(=O)(=O)Nc2ncccn2)cc1,-8,0,3087,-2
Cc1cc(C(=O)CSc2nc3ccc(Cl)cc3[nH]2)c(C)n1C,-4,-3,23487*,-9
CCn1c(=O)cc(SCC(=O)Nc2ccc3c(c2)OCCO3)c2ccccc21,10,7,20714*,-4
COC(=O)c1cn[nH]c1NC(=S)Nc1ccc(Cl)c(Cl)c1,-9,0,9891,-6
SMILES,BoNT F protease,BoNT A protease,Autofluor counter,Anthrax LF prot
CCCCSc1nc2sc3c(c2c(=O)n1-c1ccccc1)CCN(C)C3,21,52*,4210,14
CN(Cc1ccc(C(F)(F)F)cc1)C(=O)C1CC(=O)N(Cc2ccco2)C1 (stereo not drawn),12,2,2908,-1
CC(C)(C)[C@H]1COC(=O)CC/C=C\C[C@@H](CC(=O)N(CCO)Cc2ccccc2)C(=O)N1,-8,0,3948,-7
Cc1ccc(NC(=O)CSc2nnc(-c3ccncc3)n2N)cc1C,-4,-1,24163*,0
CCCN1CCN(C(=O)Nc2cccc(C(F)(F)F)c2)CC1,-1,-1,1894,1
COc1ccccc1C(=O)NCC[N+](C)(C)C,0,-1,6300,-3
O=[N+]([O-])c1ccc(Cl)c(C[n+]2cccc3ccccc32)c1,49*,-7,7598,-12
Cc1ccc(OC(=O)CCC(=O)OCCCC(F)(F)C(F)(F)F)cc1,-4,-2,24380*,-1
COc1ccc(N2CCN(Cc3cc4c(cc3O)CCC4)CC2)cc1,-5,-4,22399*,0
COc1cccc(CSc2nnc(C(F)(F)F)n2Cc2ccc(F)cc2)c1,5,3,22093*,-1
COc1cccc(NC(=O)c2cccc(S(=O)(=O)N3CCN(Cc4ccccc4)CC3)c2)c1,12,6,?,-8

# Screening data from PubChem BioAssay.
